For 61 compounds, inhibition results are on record in PubChem BioAssay AID571 (The Scripps Research Institute Molecular Screening Center, 2007).

Out of some 65,000 compounds screened, about 640 (0.98%) were called active. Shown is part of a subset that was picked to be rich in actives. Values without a mark were called inactive.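 The calls were made as follows: active = inhibition above a set limit, the mean inhibition across every tested compound plus 3 SD (cut at about 29% in these data); inactive = the rest.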

This assay deals with 5-hydroxytryptamine receptor 1E (Homo sapiens) (UniProt P28566). As to the kind of experiment: blockade of human serotonin 5HT1E receptor – cell-based, HTS, primary screen (AID 571).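 Also: signal is the 460 over 535 nm emission ratio of beta-lactamase substrate; 0% = agonist plus DMSO wells and 100% = wells without agonist.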 The following applies: CHO 5-HT1E Ga15 NFAT-bla reporter, FRET, antagonist; at 6 µM; active compounds read high.
Chain of 5-hydroxytryptamine receptor 1E (Homo sapiens) (P28566 whole entry, looked up): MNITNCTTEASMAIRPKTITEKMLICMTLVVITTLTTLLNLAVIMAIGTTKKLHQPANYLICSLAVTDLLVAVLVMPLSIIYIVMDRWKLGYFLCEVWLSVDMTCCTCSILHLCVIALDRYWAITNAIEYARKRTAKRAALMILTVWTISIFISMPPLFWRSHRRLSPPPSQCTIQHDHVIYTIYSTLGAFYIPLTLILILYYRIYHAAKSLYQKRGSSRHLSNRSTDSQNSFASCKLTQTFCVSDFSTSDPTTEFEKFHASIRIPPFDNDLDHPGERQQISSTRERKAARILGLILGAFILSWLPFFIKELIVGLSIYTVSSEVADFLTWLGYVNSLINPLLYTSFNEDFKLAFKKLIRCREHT
What is called inhibition is the drop in the measured response relative to a control, in per cent. Take `CC(=O)NCCc1ccc(S(=O)(=O)N(C)C2CCS(=O)(=O)C2)cc1` (stereo unspecified): the inhibition was -8.57%. Regarding `Oc1c(C(c2cccs2)N2CCN(c3ccc(F)cc3)CC2)sc2ncnn12` (stereo unspecified), the inhibition was -14%. As to `CCSc1ncnc2c(C#N)c3n(c12)CCCCC3`, the inhibition was 47.6% (active). In the case of `OCc1n[nH]c(CO)n1`, the inhibition is 6.12%. Under `CCCCOc1ccc(C(C)(O)CCN2CCOCC2)cc1` (stereo unspecified) stands 2.45%; under `COc1cc(N=Cc2c(O)[nH]c3ccccc23)cc(OC)c1OC`, 4.31%. On to `COC(=O)c1c(NC(=O)CSc2nc3c(c(=O)n(C)c(=O)n3C)n2C(C)C)sc(C)c1C`, for which the inhibition is -1.61%.

For the compound `CCn1c(=O)cc(OCC(=O)NCCCN2CCN(c3cccc(Cl)c3)CC2)c2ccccc21`, the inhibition was -1.38%. As for `COC(=O)Cc1nc2ccccc2[nH]1`, the inhibition is -1.34%.

For the compound `Cc1cc(NC(=O)c2cc(-c3cccs3)on2)nn1Cc1ccc(Cl)cc1`, the inhibition is -7.29%.

As to `CCOc1ccc(C(=O)Nc2ccncc2)cc1`, the inhibition was 5.74%. `CCOc1cc(CN2CCN(C(=O)CC(C)C)CC2)ccc1OC`: the inhibition is -2.34%.

Consider `Cc1cc(C)n2nc(C(=O)Oc3ccc4c(c3)OCO4)nc2n1`, for which the inhibition was -5.31%. Consider `Fc1ccc2nc(N3CCCCC3)sc2c1`, for which the inhibition is 1.55%. Under `Cc1ccccc1-n1c(SCC(=O)NCc2cccs2)nnc1-c1ccncc1` stands -6.81%; under `COC(=O)c1ccc(NC(=O)CN(c2ccc(C)cc2)S(=O)(=O)c2c(C)n[nH]c2C)cc1`, 3.08%. As for `CCOC(=O)C1CCCN(C(=O)c2cncc(Br)c2)C1` (stereo unspecified), the inhibition is 3.85%.

Turning to `COc1cccc(-c2cc3nc4c(c(N5CCC6(CC5)OCCO6)n3n2)CCCC4)c1`, the inhibition is 28.7% (active). `CSc1sc(C)cc1C1C(C#N)=C(N)N(c2cccnc2)C2=C1C(=O)CCC2` (stereo unspecified): the inhibition was 24.6%. Under `CCN(Cc1nc2ccccc2c(=O)[nH]1)Cc1cc(=O)oc2cc(C)c(C)cc12` stands -2.39%.

Turning to `C[N+](C)(C)CCOP(=O)([O-])OC[C@H](O)CO`, the inhibition was -4.74%.

For the compound `CCN1CCCC1CNc1ncnc2c1[nH]c1ccc(F)cc12` (stereo unspecified), the inhibition was -8.46%. With `Cc1ccc(-c2c3c(=O)n(C)c(=O)n(C)c3cn2-n2cnnc2)cc1` the figure was 30.5% (active); with `Cc1cc(C)n(-c2ccc(Cl)c(C(=O)O)n2)n1`, 4.5%; with `O=C(c1cnn2ccccc12)N1CCc2ccccc21`, -4.32%. With `CCn1c(Cc2ccccc2)nnc1SCC(=O)Nc1ccccc1` the figure was -6.68%. As to `CCC(C)(C)n1nnnc1C(c1cccs1)N1CCN(c2nc3ccccc3s2)CC1` (stereo unspecified), the inhibition is 3.71%.

As for `Cc1cn(C2C=CC(CO)O2)c(=O)[nH]c1=O` (stereo unspecified), the inhibition is -4.28%.

With `COc1ccc(NC2CC(=O)N(C)C2=O)cc1` (stereo unspecified), the inhibition was -0.34%. Under `O=C1CCCN1CCCNc1ncnc2c1[nH]c1ccccc12` stands 4.24%; under `CCCOc1ccccc1C1CC(=O)Nc2cc3c(cc21)OCO3` (stereo unspecified), 52.8% (active); under `Cc1cccc(NC(=O)CSc2nnc(NC(=O)CN3CCOCC3)s2)c1`, -3.22%. With `COc1ccc(NC(=O)c2c(SC)nsc2SC)cc1`, the inhibition was 3.42%.

Regarding `c1ccc(-c2cn3cccnc3n2)cc1`, the inhibition is -0.19%. Take `CCc1nc(Nc2ccc3nccnc3c2)c2oc3ccccc3c2n1`: the inhibition is 51.6% (active). With `Oc1ccc2nc(Cc3ccccc3)[nH]c2c1` the figure was -16.1%; with `Cn1c(=O)[nH]c(=O)c2c1nc(N1CCN(CCO)CC1)n2CCSc1nc2ccccc2s1`, -9.93%. Under `CCOCCN(C=O)c1cccc(OC)c1` stands -9.77%.

Consider `COCCNC(=O)C(c1ccc(C)o1)N(Cc1cccs1)C(=O)c1snc(C(N)=O)c1N` (stereo unspecified), for which the inhibition was -3.57%. As to `COc1ccc(S(=O)(=O)NC(CC(=O)NCc2ccccc2OC)c2ccco2)cc1` (stereo unspecified), the inhibition is -1.55%. For `CCN(CC(=O)NCc1cccs1)c1nnnn1-c1ccccc1`, the inhibition is 28.8% (active).

On to `COc1ccccc1-c1nc(C(F)(F)F)c(OC)o1`, for which the inhibition was -6.75%.

For `Cc1ccc2c(c1)N(CCCC(=O)NCc1cccnc1)C(=O)CO2`, the inhibition is 10.1%.

Regarding `COc1ccc(CCNC(=O)c2ccc3c(c2)NC(=O)C(N2CCOCC2)S3)cc1OC` (stereo unspecified), the inhibition was -4.16%. With `O=c1c2ccccc2nc(CSc2nnnn2-c2ccccc2)n1-c1ccccc1` the figure was -9.14%; with `CCOc1ccc(N2C(=O)CC(N(O)c3ccccc3)C2=O)cc1` (stereo unspecified), -13.5%; with `Cc1ccc(N(CC(O)CN2CCCC2)S(=O)(=O)c2ccccc2)cc1` (stereo unspecified), -0.23%. With `C/C(=C\C(=O)c1cccnc1)Nc1ccc(C)c(C)c1`, the inhibition is -0.61%. `COc1ccc(CSc2nc(N3CCOCC3)c3c(c2C#N)CC(C)(C)OC3)cc1`: the inhibition is -10.9%. Under `COc1cccc(-c2nc(S(=O)(=O)c3ccccc3)c(N3CCOCC3)o2)c1` stands 19.7%; under `O=C(CSc1nnc(-c2ccncc2)n1C1CCCCC1)Nc1ccccc1`, -9.37%; under `CCn1c(SCC(=O)c2ccc(Cl)s2)nnc1-c1cccs1`, 3.04%. For the compound `Cc1cc(=O)oc(C)c1C(=O)NC1CC(C)(C)NC(C)(C)C1`, the inhibition is -4.29%.

As to `CC12C(=O)N(n3cnnc3)C(=O)C1C1C=CC2C1` (stereo unspecified), the inhibition is 8.42%.

Take `Fc1ccc2[nH]c3c(N4CCN(Cc5ccc6c(c5)OCO6)CC4)ncnc3c2c1`: the inhibition was 27.4%. With `Nc1nonc1-c1nc2ccccc2n1CCC(=O)O` the figure was 7.28%; with `CC(=O)C1C(c2ccc(Cl)cc2)NC(=O)NC1(O)C(F)(F)F` (stereo unspecified), 6.15%. Consider `CCN(CC)C(=O)N1CCN(C(=O)c2ccc(C)cn2)CC1`, for which the inhibition is -13.6%. With `CCC(=O)N(Cc1cc2cc(OC)ccc2[nH]c1=O)c1ccccc1C` the figure was 15.6%; with `Cn1c(C(=O)NCCCN2CCN(c3cccc(Cl)c3)CC2)cc2c(=O)n(C)c3ccccc3c21`, 28.9% (active); with `Cc1ccc(C(c2nnnn2C(C)(C)C)N2CCc3ccccc3C2)cc1` (stereo unspecified), -3.9%.
